Data reported in the supplement of paper PMC10849652.
Of roughly 8,800 targets only a part is listed; those with a hit were picked by preference. About 0.5% of all pairs of compound and target were hits.

Experiments:
Assay in all cases: log2 fold change, soluble protein after heating vs DMSO (PISA); higher = thermal stabilisation; K562 lysate, 10 uM; active = over 0.2 and 3.5 SD of the protein, either way, in both replicates (recomputed)
lapatinib = compound: CS(=O)(=O)CCNCc1ccc(-c2ccc3ncnc(Nc4ccc(OCc5cccc(F)c5)c(Cl)c4)c3c2)o1 [lapatinib]
How it was run: (§1)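 Dounce homogenisation of K562 pellets in PBS pH 7.4 with 1 mM MgCl2 produced a crude extract, used at 1 mg/mL protein. Exposure to 10 μM compound lasted 30 min, and aliquots were then heated for 3 min across 48°C-58°C, pooled and brought to 0.5% NP-40 at 4°C. The supernatant after 21,000xg for 90 min was quantified by TMTpro 16plex LC-MS/MS with channel sums equalised. Duplicate values are given as log-two fold change in thermal stability relative to solvent controls.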

pictilisib = compound: CS(=O)(=O)N1CCN(Cc2cc3nc(-c4cccc5[nH]ncc45)nc(N4CCOCC4)c3s2)CC1 [pictilisib]
How it was run: as §1

[1] = compound: C[C@H](C1=CC=C(C=C1)C(=O)NC2=C3C=CNC3=NC=C2)N
How it was run: as §1

duvelisib = compound: C[C@H](Nc1ncnc2nc[nH]c12)c1cc2cccc(Cl)c2c(=O)n1-c1ccccc1 [duvelisib]
How it was run: as §1

gandotinib = compound: Cc1cc(Nc2cc(CN3CCOCC3)c3nc(C)c(Cc4ccc(Cl)cc4F)n3n2)n[nH]1 [gandotinib]
How it was run: as §1

[2] = compound: Cc1cccc(CC(=O)N2CCc3c2ccc(-c2cn(C)c4ncnc(N)c24)c3F)n1
How it was run: as §1

[3] = compound: Cc1nc(Nc2n[nH]c3c2CN(C(=O)N[C@H](CN(C)C)c2ccccc2)C3(C)C)c2sccc2n1
How it was run: as §1

[4] = compound: Cc1ncc(-c2ccnc(Nc3ccc(S(C)(=O)=O)cc3)n2)n1C(C)C
How it was run: as §1

[5] = compound: Cn1cc(-c2ccc3c(c2)CCN3C(=O)Cc2cccc(C(F)(F)F)c2)c2c(N)ncnc21
How it was run: as §1

quisinostat = compound: Cn1cc(CNCC2CCN(c3ncc(C(=O)NO)cn3)CC2)c2ccccc21 [quisinostat]
How it was run: as §1

tipifarnib = compound: Cn1cncc1[C@@](N)(c1ccc(Cl)cc1)c1ccc2c(c1)c(-c1cccc(Cl)c1)cc(=O)n2C [tipifarnib]
How it was run: as §1

[6] = compound: NC(=O)Nc1cc(-c2cccc(F)c2)sc1C(=O)N[C@H]1CCCNC1
How it was run: as §1

[7] = compound: NC(=O)c1cnc(N[C@@H]2CCCC[C@@H]2N)nc1Nc1cccc(-n2nccn2)c1
How it was run: as §1

[8] = compound: NC1(c2ccc(-c3nc4ccn5c(=O)[nH]nc5c4cc3-c3ccccc3)cc2)CCC1
How it was run: as §1

crizotinib = compound: C[C@@H](Oc1cc(-c2cnn(C3CCNCC3)c2)cnc1N)c1c(Cl)ccc(F)c1Cl [crizotinib]
How it was run: as §1

tozasertib = compound: Cc1cc(Nc2cc(N3CCN(C)CC3)nc(Sc3ccc(NC(=O)C4CC4)cc3)n2)n[nH]1 [tozasertib]
How it was run: as §1

doramapimod = compound: Cc1ccc(-n2nc(C(C)(C)C)cc2NC(=O)Nc2ccc(OCCN3CCOCC3)c3ccccc23)cc1 [doramapimod]
How it was run: as §1

bafetinib = compound: Cc1ccc(NC(=O)c2ccc(CN3CC[C@H](N(C)C)C3)c(C(F)(F)F)c2)cc1Nc1nccc(-c2cncnc2)n1 [bafetinib]
How it was run: as §1

dasatinib = compound: Cc1nc(Nc2ncc(C(=O)Nc3c(C)cccc3Cl)s2)cc(N2CCN(CCO)CC2)n1 [dasatinib]
How it was run: as §1

nilotinib = compound: Cc1cn(-c2cc(NC(=O)c3ccc(C)c(Nc4nccc(-c5cccnc5)n4)c3)cc(C(F)(F)F)c2)cn1 [nilotinib]
How it was run: as §1

Measured: log2 fold change

ABL1 isoform 2 (UniProt P00519)
Sequence of UniProt P00519 (P00519 whole entry, looked up): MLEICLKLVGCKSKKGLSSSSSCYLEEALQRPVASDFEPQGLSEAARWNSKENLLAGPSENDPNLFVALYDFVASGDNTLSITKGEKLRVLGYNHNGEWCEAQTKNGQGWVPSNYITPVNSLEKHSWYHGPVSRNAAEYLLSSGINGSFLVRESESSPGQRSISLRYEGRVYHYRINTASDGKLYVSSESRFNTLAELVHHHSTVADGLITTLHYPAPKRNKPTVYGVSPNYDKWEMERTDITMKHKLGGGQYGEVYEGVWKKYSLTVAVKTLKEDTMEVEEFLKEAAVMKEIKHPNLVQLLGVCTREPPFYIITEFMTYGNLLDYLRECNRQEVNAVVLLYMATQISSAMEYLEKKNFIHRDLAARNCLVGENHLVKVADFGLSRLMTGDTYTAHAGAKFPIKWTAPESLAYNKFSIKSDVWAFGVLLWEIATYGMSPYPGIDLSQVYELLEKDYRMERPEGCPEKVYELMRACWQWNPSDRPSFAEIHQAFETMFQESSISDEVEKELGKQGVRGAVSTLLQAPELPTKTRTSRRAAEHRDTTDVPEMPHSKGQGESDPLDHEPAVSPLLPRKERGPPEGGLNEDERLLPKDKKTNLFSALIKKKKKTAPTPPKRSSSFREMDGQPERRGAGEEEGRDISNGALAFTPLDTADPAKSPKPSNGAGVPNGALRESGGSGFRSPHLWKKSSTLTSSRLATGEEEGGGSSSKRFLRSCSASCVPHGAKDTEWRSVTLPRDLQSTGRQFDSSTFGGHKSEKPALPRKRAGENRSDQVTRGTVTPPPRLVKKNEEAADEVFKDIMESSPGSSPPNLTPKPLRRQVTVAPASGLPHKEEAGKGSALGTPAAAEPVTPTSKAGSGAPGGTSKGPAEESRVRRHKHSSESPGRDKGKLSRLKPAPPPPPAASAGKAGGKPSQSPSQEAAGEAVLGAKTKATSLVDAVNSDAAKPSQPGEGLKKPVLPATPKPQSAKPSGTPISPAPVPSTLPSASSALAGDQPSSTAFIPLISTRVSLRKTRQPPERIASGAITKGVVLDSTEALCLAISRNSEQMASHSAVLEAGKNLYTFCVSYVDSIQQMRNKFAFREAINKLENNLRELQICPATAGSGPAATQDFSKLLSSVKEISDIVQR
inactive: lapatinib -0.01 | pictilisib -0.094 | [1] 0.135 | duvelisib 0.004 | gandotinib -0.04 | [2] -0.048 | [3] 0.006 | [4] 0.019 | [5] -0.002 | quisinostat -0.074 | tipifarnib -0.074 | [6] 0.08 | [7] 0.022 | [8] -0.009

ABCA3 (UniProt Q99758)
Sequence of UniProt Q99758 (Q99758 whole entry, looked up): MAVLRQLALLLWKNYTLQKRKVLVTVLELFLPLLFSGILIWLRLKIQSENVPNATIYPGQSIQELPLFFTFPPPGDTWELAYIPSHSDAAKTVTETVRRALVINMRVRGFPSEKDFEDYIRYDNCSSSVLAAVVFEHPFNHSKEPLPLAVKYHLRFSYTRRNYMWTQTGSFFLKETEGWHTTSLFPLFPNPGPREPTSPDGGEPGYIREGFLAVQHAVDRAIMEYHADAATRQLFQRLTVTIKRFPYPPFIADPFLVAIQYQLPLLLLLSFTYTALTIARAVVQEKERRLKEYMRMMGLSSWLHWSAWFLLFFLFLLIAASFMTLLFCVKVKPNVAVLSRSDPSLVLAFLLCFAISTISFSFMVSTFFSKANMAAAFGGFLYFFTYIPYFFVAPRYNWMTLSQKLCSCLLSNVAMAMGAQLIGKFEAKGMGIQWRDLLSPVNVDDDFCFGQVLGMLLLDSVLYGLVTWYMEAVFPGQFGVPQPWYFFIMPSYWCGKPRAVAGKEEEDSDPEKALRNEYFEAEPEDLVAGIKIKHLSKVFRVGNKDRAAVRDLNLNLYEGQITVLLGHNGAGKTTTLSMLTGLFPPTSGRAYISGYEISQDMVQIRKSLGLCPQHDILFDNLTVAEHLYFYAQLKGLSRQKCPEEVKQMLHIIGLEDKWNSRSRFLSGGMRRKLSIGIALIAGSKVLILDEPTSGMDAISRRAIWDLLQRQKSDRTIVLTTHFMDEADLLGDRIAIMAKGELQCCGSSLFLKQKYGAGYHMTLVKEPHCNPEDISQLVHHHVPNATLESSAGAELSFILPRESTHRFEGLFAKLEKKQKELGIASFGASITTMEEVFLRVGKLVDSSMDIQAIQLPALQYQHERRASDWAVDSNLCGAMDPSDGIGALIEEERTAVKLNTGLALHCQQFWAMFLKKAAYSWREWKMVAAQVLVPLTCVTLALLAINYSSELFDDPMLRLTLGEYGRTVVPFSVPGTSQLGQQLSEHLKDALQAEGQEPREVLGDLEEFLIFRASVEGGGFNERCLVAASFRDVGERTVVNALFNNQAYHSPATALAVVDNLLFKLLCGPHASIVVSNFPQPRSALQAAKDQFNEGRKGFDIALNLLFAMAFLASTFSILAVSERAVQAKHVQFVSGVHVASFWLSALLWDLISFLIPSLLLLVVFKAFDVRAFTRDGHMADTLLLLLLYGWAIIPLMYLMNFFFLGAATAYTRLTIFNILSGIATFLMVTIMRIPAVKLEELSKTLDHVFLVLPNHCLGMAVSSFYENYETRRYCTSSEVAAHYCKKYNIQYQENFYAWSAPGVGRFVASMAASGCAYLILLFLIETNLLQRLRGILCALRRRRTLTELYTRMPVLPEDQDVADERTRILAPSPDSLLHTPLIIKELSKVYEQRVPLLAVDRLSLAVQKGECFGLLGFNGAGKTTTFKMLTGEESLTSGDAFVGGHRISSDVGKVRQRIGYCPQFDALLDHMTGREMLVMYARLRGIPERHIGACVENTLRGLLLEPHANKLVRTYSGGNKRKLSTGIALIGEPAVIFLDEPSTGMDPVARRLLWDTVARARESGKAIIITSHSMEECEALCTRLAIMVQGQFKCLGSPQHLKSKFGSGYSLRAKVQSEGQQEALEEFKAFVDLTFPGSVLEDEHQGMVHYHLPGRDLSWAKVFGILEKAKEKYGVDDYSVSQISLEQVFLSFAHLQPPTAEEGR
active: crizotinib -0.469
inactive: lapatinib 0.025 | pictilisib -0.028 | [1] -0.156 | duvelisib 0.061 | gandotinib 0.113 | tozasertib -0.16 | doramapimod 0.203 | bafetinib -0.006 | [2] -0.075 | dasatinib 0.044 | [5] -0.066 | quisinostat 0.08 | [6] -0.092 | [7] 0.001 | [8] -0.019

ABCC5 (UniProt O15440)
Sequence of UniProt O15440 (O15440 whole entry, looked up): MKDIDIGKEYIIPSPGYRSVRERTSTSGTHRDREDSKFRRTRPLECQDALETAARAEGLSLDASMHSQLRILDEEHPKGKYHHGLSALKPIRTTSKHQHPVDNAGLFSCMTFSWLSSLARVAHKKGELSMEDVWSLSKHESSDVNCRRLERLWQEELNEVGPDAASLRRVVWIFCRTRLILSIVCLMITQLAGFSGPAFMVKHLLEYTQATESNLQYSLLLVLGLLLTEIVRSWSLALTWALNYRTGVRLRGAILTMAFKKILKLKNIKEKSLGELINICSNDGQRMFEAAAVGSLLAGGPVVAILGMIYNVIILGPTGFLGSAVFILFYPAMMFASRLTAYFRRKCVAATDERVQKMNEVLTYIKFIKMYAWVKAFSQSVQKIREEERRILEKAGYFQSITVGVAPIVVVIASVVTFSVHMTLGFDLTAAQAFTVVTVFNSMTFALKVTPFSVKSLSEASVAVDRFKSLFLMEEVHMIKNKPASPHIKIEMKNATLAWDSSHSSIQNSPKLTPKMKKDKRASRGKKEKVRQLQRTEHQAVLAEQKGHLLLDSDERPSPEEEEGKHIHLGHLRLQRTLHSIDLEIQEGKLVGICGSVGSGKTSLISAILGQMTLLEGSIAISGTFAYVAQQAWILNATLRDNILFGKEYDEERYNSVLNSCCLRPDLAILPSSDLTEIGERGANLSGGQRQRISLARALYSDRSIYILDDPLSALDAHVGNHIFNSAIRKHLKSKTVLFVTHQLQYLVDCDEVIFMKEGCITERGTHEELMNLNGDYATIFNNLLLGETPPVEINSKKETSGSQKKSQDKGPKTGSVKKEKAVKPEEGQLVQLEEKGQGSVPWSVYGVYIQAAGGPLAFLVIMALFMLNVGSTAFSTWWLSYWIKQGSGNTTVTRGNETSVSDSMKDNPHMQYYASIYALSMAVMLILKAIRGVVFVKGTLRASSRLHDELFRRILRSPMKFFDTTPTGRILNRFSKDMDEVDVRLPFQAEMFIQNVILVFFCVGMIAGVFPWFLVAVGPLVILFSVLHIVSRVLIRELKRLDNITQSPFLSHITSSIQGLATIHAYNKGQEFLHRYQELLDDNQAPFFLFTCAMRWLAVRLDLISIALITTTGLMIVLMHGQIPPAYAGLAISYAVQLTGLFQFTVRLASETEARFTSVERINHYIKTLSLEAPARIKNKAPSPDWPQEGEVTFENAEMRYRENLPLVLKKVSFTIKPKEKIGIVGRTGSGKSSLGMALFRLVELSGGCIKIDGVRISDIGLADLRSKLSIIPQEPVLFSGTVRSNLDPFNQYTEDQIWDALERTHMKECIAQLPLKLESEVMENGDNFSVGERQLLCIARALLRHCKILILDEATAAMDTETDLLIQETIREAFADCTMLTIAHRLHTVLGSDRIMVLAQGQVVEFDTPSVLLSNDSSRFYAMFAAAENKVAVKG
inactive: lapatinib 0.013 | pictilisib 0.13 | crizotinib 0.014 | [1] -0.038 | duvelisib -0.045 | gandotinib 0.043 | tozasertib -0.016 | doramapimod 0.081 | bafetinib -0.117 | [2] 0.045 | dasatinib 0.105 | [5] -0.047 | quisinostat -0.003 | [6] 0.035 | [7] -0.035 | [8] -0.015

AGPAT2 (UniProt O15120)
Sequence of UniProt O15120 (O15120 whole entry, looked up): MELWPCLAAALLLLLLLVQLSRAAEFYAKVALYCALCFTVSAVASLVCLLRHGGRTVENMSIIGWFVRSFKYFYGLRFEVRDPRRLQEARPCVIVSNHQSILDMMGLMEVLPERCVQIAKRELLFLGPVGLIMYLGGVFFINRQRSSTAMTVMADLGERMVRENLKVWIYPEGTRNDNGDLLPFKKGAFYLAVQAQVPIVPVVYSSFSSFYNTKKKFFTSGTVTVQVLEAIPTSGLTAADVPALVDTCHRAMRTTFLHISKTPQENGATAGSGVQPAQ
inactive: crizotinib -0.097 | [1] 0.006 | gandotinib -0.145 | tozasertib 0.048 | doramapimod 0.1 | [2] 0.021 | nilotinib -0.044 | [3] 0.046 | [4] -0.037 | quisinostat 0.006 | tipifarnib 0.029 | [6] 0.018 | [8] 0.02

ARMCX5 (UniProt Q6P1M9)
Sequence of UniProt Q6P1M9 (Q6P1M9 whole entry, looked up): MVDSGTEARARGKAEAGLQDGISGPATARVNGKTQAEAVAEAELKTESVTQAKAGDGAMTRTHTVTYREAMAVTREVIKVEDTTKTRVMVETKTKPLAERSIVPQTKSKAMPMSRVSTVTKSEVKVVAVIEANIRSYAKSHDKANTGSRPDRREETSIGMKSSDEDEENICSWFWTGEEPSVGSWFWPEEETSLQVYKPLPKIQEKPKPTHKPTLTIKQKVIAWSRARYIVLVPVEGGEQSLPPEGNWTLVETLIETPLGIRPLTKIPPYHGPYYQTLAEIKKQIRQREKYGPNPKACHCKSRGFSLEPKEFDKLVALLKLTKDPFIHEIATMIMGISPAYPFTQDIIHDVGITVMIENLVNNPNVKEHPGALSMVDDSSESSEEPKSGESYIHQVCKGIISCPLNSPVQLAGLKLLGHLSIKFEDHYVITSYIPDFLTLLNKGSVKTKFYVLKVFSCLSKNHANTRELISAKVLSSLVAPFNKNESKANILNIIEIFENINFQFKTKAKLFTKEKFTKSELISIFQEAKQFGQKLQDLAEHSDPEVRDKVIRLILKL
inactive: lapatinib -0.033 | pictilisib 0.04 | [1] -0.001 | duvelisib -0.114 | gandotinib 0.001 | tozasertib 0.032 | bafetinib -0.104 | [2] 0.078 | nilotinib 0.035 | [3] 0.009 | dasatinib -0.039 | [4] 0.037 | [5] -0.07 | tipifarnib -0.023 | [7] 0.02 | [8] -0.027
